HTT aggregate: qHTS Multiplex Assay to Identify Dual Action Probes in a Cell Model of Huntington: Aggregate Formation (GFP); Potency, µM (titrated, usually from 46.1 µM), hits mostly inhibitors; PC12 HttQ103-GFP aggregates, Acumen cytometry, 40 h; 220,000 compounds, 1.1% hits; active means well fitted curve in the direction sought with a large enough effect; inconclusive means small, poorly fitted or top-dose-only effect, or another doubt; inactive means no such curve, though single readings can be large; an effect the other way counts as inactive or inconclusive; further: nearly all actives have a fitted effect of over 60% in size
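PC12 cells stably carrying ecdysone-inducible HTT exon 1 Q103–GFP were induced with tebufenozide (100 nM final) and treated with library compounds in titration. GFP aggregates in lysates were counted by laser scanning cytometry.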
JMJD2E inh: qHTS Assay for Inhibitors of Human Jumonji Domain Containing 2E (JMJD2E); JMJD2E catalytic domain, FDH-coupled NADH fluorescence (FDH is formaldehyde dehydrogenase); Potency, µM (top dose mostly 57.1 µM), actives largely listed as inhibitors; 230,000 compounds, 1.6% hits; further: nearly all actives have a fitted effect of over 50% in size
Target sequence (B2RXH2 1-337 limits assumed): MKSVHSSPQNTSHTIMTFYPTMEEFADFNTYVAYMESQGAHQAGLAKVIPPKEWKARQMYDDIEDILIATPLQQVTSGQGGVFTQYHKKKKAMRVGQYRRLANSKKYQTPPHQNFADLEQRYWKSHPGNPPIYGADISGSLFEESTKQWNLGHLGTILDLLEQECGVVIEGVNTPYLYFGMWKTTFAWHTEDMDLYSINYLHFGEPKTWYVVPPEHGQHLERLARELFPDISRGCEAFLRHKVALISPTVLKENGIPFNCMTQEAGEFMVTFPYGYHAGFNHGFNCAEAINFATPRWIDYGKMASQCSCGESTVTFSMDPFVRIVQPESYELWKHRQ
ALDH1A1 inh: qHTS Assay for Inhibitors of Aldehyde Dehydrogenase 1 (ALDH1A1); Purified ALDH1A1, NADH fluorescence, propionaldehyde substrate; 220,000 compounds, 7.3% hits; Potency, µM (series often up to 75.3 µM), most hits filed as inhibitors; Aldehyde dehydrogenase 1A1 (Homo sapiens), P00352; AID 1030, 2008
Target sequence (P00352 whole entry, looked up): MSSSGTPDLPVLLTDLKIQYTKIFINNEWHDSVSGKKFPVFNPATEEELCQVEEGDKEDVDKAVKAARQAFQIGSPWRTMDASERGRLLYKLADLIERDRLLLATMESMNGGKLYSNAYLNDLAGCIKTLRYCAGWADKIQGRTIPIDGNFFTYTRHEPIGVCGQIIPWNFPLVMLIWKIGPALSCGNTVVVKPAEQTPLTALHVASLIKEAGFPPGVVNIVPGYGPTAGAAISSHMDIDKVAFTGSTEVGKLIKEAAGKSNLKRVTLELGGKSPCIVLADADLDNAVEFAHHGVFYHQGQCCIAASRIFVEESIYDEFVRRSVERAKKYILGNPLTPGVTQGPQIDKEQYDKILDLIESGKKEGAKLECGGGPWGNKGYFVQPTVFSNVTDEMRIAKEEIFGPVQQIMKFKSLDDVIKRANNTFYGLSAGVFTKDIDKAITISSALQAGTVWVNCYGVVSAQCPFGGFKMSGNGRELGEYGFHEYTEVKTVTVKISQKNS
HTT ATP protect: qHTS Multiplex Assay to Identify Dual Action Probes in a Cell Model of Huntington: Cytoprotection (ATP); PC12 HTT-Q103 induced, cytoprotection, ATP luminescence, 40 h; Potency, µM (doses to about 56.4 µM), usual class: activators; 230,000 compounds, 0.14% hits; AID 1471, 2008; active means well fitted curve in the direction sought with a large enough effect; inconclusive means small, poorly fitted or top-dose-only effect, or another doubt; inactive means no such curve, though single readings can be large; an effect the other way counts as inactive or inconclusive; further: nearly all actives have a fitted effect of over 45% in size
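Readout: ATPlite luminescence (ATP level). Model: stable PC12, inducible Htt exon1 Q103-GFP. Inducer: tebufenozide, 100 nM final. Compounds: dose series. No G418 in medium.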
HPGD block: qHTS Assay for Inhibitors of HPGD (15-Hydroxyprostaglandin Dehydrogenase); Potency, µM, usual class: inhibitors; purified HPGD, NADH fluorescence kinetic, PGE2 substrate; 15-hydroxyprostaglandin dehydrogenase [NAD(+)] (Homo sapiens), P15428; 150,000 compounds, 4.3% hits; AID 894, 2007
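20 nM HPGD preincubated 15 min at room temperature with compound in 50 mM Tris-HCl pH 8, 0.01% Tween 20. Started with 1 mM NAD+ and 30 uM prostaglandin E2; NADH fluorescence (360/450 nm) read 5 times over 30-s intervals, last minus first.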
Lamin A splicing: qHTS Assay for Modulators of Lamin A Splicing; HeLa LMNA splicing GFP/RFP minigene ratio, 48 h; Potency, µM (top dose mostly 46.1 µM), hits mostly inhibitors; 200,000 compounds, 0.01% hits; AID 1487, 2009; active means well fitted inhibition curve with a large enough effect in the signal ratio, with a control signal flat, not every such curve was filed as active; inconclusive means small, poorly fitted or top-dose-only effect, or effect the other way, or a change in a side signal; the % refers to the signal ratio
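S3 HeLa stable clones carrying a lamin A-EGFP splicing minigene plus DsRed2 were seeded at 600 cells/well in Opti-MEM with 2% FBS, pin-dosed and incubated 48 h at 37°C. Acumen cytometry (488 nm) gave the GFP/RFP total-intensity ratio.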
Of the large screens only hits and unclear results are named; the others gave an inactive call. Shown are actives, neighbours in structure and some others; about 9.2% of the full set was active somewhere. Unless noted, the call rests on the fitted dose curve; in most records, active means well fitted inhibition curve with a large enough effect (not every such curve was filed as active); inconclusive means small, poorly fitted or top-dose-only effect, or another doubt; inactive means no such curve, though single readings can be large or run the other way.

CN1CCN(c2ccccc2NC(=O)Cc2cn(C)c3ccccc23)CC1	HTT aggregate 25.1µM
O=C(O)/C=C/C(=O)Nc1ccc(OC(F)(F)Cl)cc1	ALDH1A1 inh 25µM, Lamin A splicing inconclusive (no result: HPGD block)
S=c1[nH]nc(-c2ccncc2)n1Cc1ccco1	ALDH1A1 inh inconclusive
Cc1cccc(Nc2ncnc3nc[nH]c23)c1	HTT aggregate 13µM
CN(C)CCCc1c2ccccc2nc2ccc(Cl)cc12	none (no result: HTT aggregate, JMJD2E inh, Lamin A splicing)
CCOc1ccccc1-n1nnnc1SCC(=O)O	none (no result: ALDH1A1 inh, HPGD block, Lamin A splicing)
Oc1csc(Cc2nc(-c3ccccc3F)cs2)n1	ALDH1A1 inh 17.8µM (no result: HPGD block, Lamin A splicing)
O=C(NCCCO)C(=O)NCc1ccncc1	none (no result: HPGD block)
CC(Sc1nnc(Nc2ccccc2)s1)C(=O)NC1CCCc2ccccc21 (stereo not given)	ALDH1A1 inh 32µM, Lamin A splicing inconclusive
CCCc1nc2sc3c(SCC(=O)NCc4ccco4)ncnc3c2c2c1CCC2	HTT aggregate inconclusive, JMJD2E inh inconclusive, ALDH1A1 inh 25.1µM, HPGD block inconclusive, Lamin A splicing inconclusive
CCOc1ccc(NC(=O)CSC(N)=O)cc1	ALDH1A1 inh 2µM
COc1ccccc1Nc1nc(-c2c(C)nc3ncccn23)cs1	JMJD2E inh 16µM, ALDH1A1 inh inconclusive, Lamin A splicing inconclusive (no result: HPGD block)
CCC(=O)Nc1ccc(C(=O)NNC(=O)COc2cccc(C)c2)cc1	none (no result: HTT ATP protect)
NC(N)=NCCC[C@H](NC(=O)[C@@H](N)Cc1ccc(O)cc1)C(=O)O	none (no result: HTT aggregate, JMJD2E inh, HPGD block, Lamin A splicing)
COc1cc(C(Nc2ccc3c(c2)OCO3)C(=O)NC2CCCCC2)cc(OC)c1OC (stereo not given)	JMJD2E inh 28.2µM, ALDH1A1 inh 0.631µM
COc1cccc(NC(=S)/C(=C(\[O-])c2ccc(C)c([N+](=O)[O-])c2)[n+]2ccccc2)c1	ALDH1A1 inh inconclusive
COC(=O)C1CCN(S(=O)(=O)c2ccc(N3CCCCS3(=O)=O)cc2)CC1	none (no result: HTT aggregate, JMJD2E inh, ALDH1A1 inh, HTT ATP protect, HPGD block)
NC(N)=NNC(=O)C(=O)O	none (no result: HTT aggregate, JMJD2E inh, Lamin A splicing)
Cc1ccc(NC(C#N)c2ccccc2OCc2ccccc2)cc1 (stereo not given)	ALDH1A1 inh inconclusive, Lamin A splicing inconclusive
O=C(O)C1CCCCC1C(=O)Nc1ccccc1F (stereo not given)	ALDH1A1 inh 20µM
O=C(CSCc1ccco1)Nc1cc(C(F)(F)F)ccc1N1CCOCC1	ALDH1A1 inh 7.08µM, HPGD block 28.2µM
CSc1nnc(C)c(/C=C/Nc2ccc(F)cc2F)n1	ALDH1A1 inh inconclusive, Lamin A splicing inconclusive (no result: HTT ATP protect, HPGD block)
CCOc1ccccc1NC(=O)C(OC(=O)C1CC1)c1ccccc1 (stereo not given)	none (no result: ALDH1A1 inh, HPGD block, Lamin A splicing)
CC(=O)OC1CC2C(C)(C)CCC(=O)[C@@]2(C)C2CC[C@@]3(C)C(c4ccoc4)OC(=O)C4OC43[C@]12C (stereo not given in full)	none (no result: HTT aggregate, Lamin A splicing)
COC(=O)CSc1nnc(CNC(=O)c2ccc(OC)c(OC)c2)n1C	none (no result: HPGD block)
CC(=O)NS(=O)(=O)c1ccc(NS(=O)(=O)c2ccccc2[N+](=O)[O-])cc1	none (no result: ALDH1A1 inh, HPGD block, Lamin A splicing)
COC(=O)C1C(O)C(C)C(O)C(C)(O)/C=C\C=C(/C)C(=O)Nc2c(C)c(OC(C)=O)c3c(c2O)C(=O)C(C)=C2OCOC(=C23)/C(C)=C/C(C)(O)C(O)C(C)C1O (stereo not given)	JMJD2E inh 3.2µM (no result: ALDH1A1 inh, HPGD block, Lamin A splicing)
COCCn1c(C)cc(C2=NNC(=Nc3ccccc3F)SC2)c1C	JMJD2E inh 25.1µM, ALDH1A1 inh 17.8µM
CC(O)CN1C(=O)C(CC(=O)Nc2ccc(Cl)cc2)SC1=Nc1ccccc1 (stereo not given)	ALDH1A1 inh 22µM
CC(C)(C)C(=O)NC(=S)Nc1sc2c(c1C#N)CCCCC2	HTT aggregate inconclusive, ALDH1A1 inh 22µM
Cc1ccc(OCCNc2cc(N3CCN(CCO)CC3)ccc2[N+](=O)[O-])cc1C	ALDH1A1 inh inconclusive, HPGD block 35µM
O=C(CSc1nccn1Cc1ccc(Cl)cc1)Nc1ccc2c(c1)OCO2	none (no result: HTT aggregate, JMJD2E inh, ALDH1A1 inh, HTT ATP protect, HPGD block)
COc1ccccc1NS(=O)(=O)c1cc(C(=O)O)ccc1F	none (no result: HTT aggregate, JMJD2E inh, HTT ATP protect, Lamin A splicing)
COc1cc2c(cc1OC)C(c1ccc(N)cc1)=NNC(=O)C2	none (no result: HTT aggregate, Lamin A splicing)
Cc1onc(-c2ccccc2)c1C(=O)NC(=S)Nc1sc2c(c1C#N)CCCC2	ALDH1A1 inh 0.5µM, HPGD block inconclusive
COc1ccc(NS(=O)(=O)c2cccc3cccnc23)cc1	HTT aggregate 12.6µM
O=C(NCc1ccccc1Cl)c1cnc2n(c1=O)CCS2	ALDH1A1 inh 14µM
CCOC(=O)N1CCC(NC(=O)C2CCCN(C(=O)c3cc4sccc4n3C)C2)CC1 (stereo not given)	ALDH1A1 inh inconclusive, Lamin A splicing inconclusive
COc1cccc2c1OC(=O)CC2c1ccccc1C (stereo not given)	HPGD block inconclusive (no result: HTT aggregate, JMJD2E inh, Lamin A splicing)
COc1ccc(C2NC(=O)NC(C)=C2C(=O)Nc2cccc(C)c2C)cc1 (stereo not given)	ALDH1A1 inh 2.8µM
CCCOc1ccc(-c2nc(=S)[nH][nH]2)cc1	ALDH1A1 inh inconclusive, HPGD block 13µM
O=c1/c(=C\c2cccc(O)c2)sc2nc(-c3ccccc3)c(-c3ccccc3)n12	none (no result: ALDH1A1 inh, HPGD block, Lamin A splicing)
CC1CCC2(OC1)OC1CC3C4CC[C@@H]5CC(O)CC[C@@]5(C)C4CC(=O)[C@]3(C)C1C2C (stereo not given in full)	none (no result: HTT aggregate, Lamin A splicing)
Cc1ccc(C(=O)NC(=S)Nc2ccccc2C(F)(F)F)cc1	ALDH1A1 inh 13µM, Lamin A splicing inconclusive (no result: HPGD block)
CSc1nsc(/C=C/Nc2ccc(F)cc2F)c1C#N	JMJD2E inh inconclusive, ALDH1A1 inh 8.91µM, Lamin A splicing inconclusive (no result: HPGD block)
O=c1c2c3c(sc2nc2n1CCC2)CCC3	none
O=C(NCc1ccccc1)c1cccc(Br)n1	HPGD block 32µM
O=[N+]([O-])c1cc(C(F)(F)F)ccc1N1CCN(CCO)CC1	none (no result: HPGD block)
O=C1CC(C(F)(F)F)=NN1	none (no result: HPGD block, Lamin A splicing)
Cc1cccc(CSc2nnc3c(n2)[nH]c2ccccc23)c1	none (no result: HPGD block, Lamin A splicing)
CC(NC(=O)c1ccc2c(c1)N(Cc1cccc(F)c1)C(=O)c1ccccc1S2)c1ccccc1 (stereo not given)	none (no result: HTT aggregate, JMJD2E inh, ALDH1A1 inh, HTT ATP protect, HPGD block)
CC1(C)CC(=O)C(C=Nc2ccc(O)cc2)=C(O)C1	ALDH1A1 inh inconclusive
